Experimental findings from PubChem BioAssay (Tox21) are described below.

Test [1] is described as follows: qHTS assay to identify small molecule agonists of the vitamin D receptor (VDR) signaling pathway - cell viability counter screen (AID 743224). Further: series mostly up to about 63 µM; nearly all actives have a fitted effect of over 50% in size. An outline of the steps:
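Luminescence from CellTiter-Glo, read after 30 min at room temperature, reports viability of VDR-bla cells treated with compounds for 16 h at 37C in the wells used for the beta-lactamase FRET read.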
A general note: In qHTS, concentration-response curves come from the screen itself.

A short description of test [2]: qHTS assay to identify small molecule agonists of the NFkB signaling pathway - cell viability counter screen (AID 1159515; calls by dose curve; further: series mostly up to about 61 µM; nearly all actives have a fitted effect of over 55% in size). An outline of the steps:
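Luminescence from CellTiter-Glo (30 min, room temperature) gives viability, measured in the same wells as the beta-lactamase reporter read. Cells were NFkB-bla ME-180, 2,000 per well, treated 5 hr with compounds.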

Test [3] in a line: qHTS assay to identify small molecule agonists of the endoplasmic reticulum stress response signaling pathway (AID 1159516; active means well fitted activation curve with a large enough effect in the signal ratio in the repeat runs, not every such curve was filed as active; the % refers to the signal ratio). An outline of the steps:
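Read-out is beta-lactamase cleavage of a FRET substrate (405 nm excitation; 460 and 530 nm emissions) in ESRE-bla HeLa cells after a 5 hr compound exposure at 37 C. Substrate incubation ran 2 hr at room temperature.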

Test [4] can be described thus: qHTS assay to identify small molecule agonists of the endoplasmic reticulum stress response signaling pathway - cell viability counter screen (AID 1159517; calls by dose curve;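 further: HeLa cells carrying an ER stress response element beta-lactamase reporter; series mostly up to about 61 µM; nearly all actives have a fitted effect of over 50% in size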). Summed up: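 Luminescence readout: CellTiter-Glo, 30 min RT, same wells as the ESRE-bla reporter read. HeLa ESRE-bla, 1,500 cells/well, o/n 37 C; cpd 5 hr 37 C/5% CO2.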
A short description of test [5]: qHTS assay to identify small molecule antagonists of the retinoid-related orphan receptor gamma (ROR-gamma) signaling pathway - cell viability counter screen (AID 1159520). Further: nearly all actives have a fitted effect of over 50% in size. Summed up:
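Tet-on ROR gamma CHO cells (1,000/well) were plated 4 hr, given compounds in DMSO for 2 hr at 37 C, then induced with 1 uM final doxycycline for 16 hr. Viability was read as ATP by CellTiter-Glo luminescence after 30 min.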

In test [6] the target is Nuclear receptor ROR-gamma (Homo sapiens) (UniProt P51449). The test can be described thus: qHTS assay to identify small molecule antagonists of the retinoid-related orphan receptor gamma (ROR-gamma) signaling pathway (AID 1159521; further: top concentration of the series differs between compounds; nearly all actives have a fitted effect of over 50% in size). Summed up: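 Inducible-expression reporter assay: doxycycline (1 uM final) switched on RORγ in CHO cells bearing a ROR response element-luciferase construct, with test compounds present from 2 h beforehand. Decreased luminescence after 16 h defined antagonist activity.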

Test [7] is described as follows: qHTS assay to identify small molecule agonists of the AP-1 signaling pathway - cell viability counter screen (AID 1159525; calls by dose curve; further: nearly all actives have a fitted effect of over 55% in size). An outline of the steps:
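ME-180 AP-1-bla, 2500 cells/well, Opti-MEM + 0.5% dialyzed FBS; overnight 37 °C; cpd 15-pt titration, 5 h 37 °C; CellTiter-Glo 30 min RT; luminescence read; normalised to TOAB and DMSO controls.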

A short description of test [8]: qHTS assay to identify small molecule agonists of the AP-1 signaling pathway (AID 1159526; calls by dose curve).
For test [9], the target named is Retinoic acid receptor RXR-alpha (Homo sapiens) (UniProt P19793). The test can be described thus: qHTS assay to identify small molecule agonists of the RXR signaling pathway (AID 1159527; calls by dose curve; further: nearly all actives have a fitted effect of over 35% in size; further: potency means the concentration at half of the fitted maximal effect). Summed up:
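Compounds in DMSO were added to RXR-alpha-UAS-bla HEK 293T cells kept in 2% charcoal-stripped serum, and incubated 16 hr at 37 C with 5% CO2. Reporter signal came from a 2 hr B/G FRET substrate step.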

A short description of test [10]: qHTS assay to identify small molecule agonists of the RXR signaling pathway - cell viability counter screen (AID 1159529). An outline of the steps:
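Counter screen: CellTiter-Glo luminescence. Cells: RXR-alpha-UAS-bla HEK 293T. Medium: 2% charcoal-stripped FBS. Treatment: 16 h, 37 C. Reagent incubation: 30 min, RT.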

A short description of test [11]: qHTS assay to identify small molecule antagonists of the retinoid acid receptor (RAR) signaling pathway - cell viability counter screen (AID 1159551). Further: nearly all actives have a fitted effect of over 35% in size. An outline of the steps: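 Luminescent ATP quantitation (CellTiter-Glo) gave cell viability in C3RL4 cells exposed to test chemicals for 6 h at 37 C alongside 1 uM final retinol.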
Test [12] can be described thus: qHTS assay to identify small molecule antagonists of the vitamin D receptor (VDR) signaling pathway - cell viability counter screen (AID 743225). Further: nearly all actives have a fitted effect of over 50% in size. Summed up: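 Same-well multiplex: following 16 h treatment of HEK 293T cells carrying a UAS-driven beta-lactamase reporter with compound and agonist (3 nM final), and a 2 h FRET substrate step, CellTiter-Glo was added and luminescence read after 30 min.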

Test [13] in a line: qHTS assay to identify small molecule antagonists of the retinoic acid receptor (RAR) signaling pathway (AID 1159552; further: nearly all actives have a fitted effect of over 50% in size). An outline of the steps:
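Antagonism of retinol-induced RARE reporter activity was measured in C3RL4 cells. Exposure to compounds and 1 uM final retinol lasted 6 hr at 37 C, with luminescence as endpoint.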

The nature of test [14]: qHTS assay to identify small molecule agonists of the retinoic acid receptor (RAR) signaling pathway (AID 1159553). Summed up:
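Luminescence from a RARE-driven luciferase reporter in C3RL4 cells served as the read-out, measured after 30 min with detection reagent at room temperature. Compounds in DMSO were applied for 6 hr at 37 C following overnight seeding.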

Records with an inconclusive call do not appear. Unmarked numbers belong to inactive results. Active and inactive are the calls of the source. Unless noted, the call rests on the fitted dose curve; in most records, active means well fitted curve in the direction sought with a large enough effect in the repeat runs; inconclusive means weak or mixed curves; inactive means no such curve, though single readings can be large; an effect the other way counts as inactive or inconclusive.

Retinoic acid receptor RXR-alpha (Homo sapiens), sequence (P19793 whole entry, looked up): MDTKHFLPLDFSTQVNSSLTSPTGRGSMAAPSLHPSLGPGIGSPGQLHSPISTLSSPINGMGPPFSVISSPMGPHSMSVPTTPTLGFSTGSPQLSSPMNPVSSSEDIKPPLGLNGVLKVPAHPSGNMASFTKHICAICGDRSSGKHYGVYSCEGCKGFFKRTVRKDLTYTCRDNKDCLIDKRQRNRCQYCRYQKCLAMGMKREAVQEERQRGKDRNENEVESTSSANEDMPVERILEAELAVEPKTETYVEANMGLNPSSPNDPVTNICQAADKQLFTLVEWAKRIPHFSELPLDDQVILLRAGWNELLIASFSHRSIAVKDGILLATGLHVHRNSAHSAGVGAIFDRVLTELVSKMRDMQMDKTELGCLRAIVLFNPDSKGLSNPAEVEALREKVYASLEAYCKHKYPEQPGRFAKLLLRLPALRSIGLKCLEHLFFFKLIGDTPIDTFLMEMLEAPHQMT

For the compound `NC(=O)CF`, the Potency result in test [1], in [2], in [3], in test [4], in test [5] and in [6] was “inactive” each time. Moreover, the Potency entry in [7], in [8], in test [9], in test [10] and in test [11] was “inactive” each time.
On to `O=C(O)C(F)(F)C(F)(F)C(F)(F)C(F)(F)C(F)(F)F`, for which the Potency entry in [1], in test [12], in [2], in test [3], in test [4] and in test [5] was “inactive” throughout. Also, the Potency result in [6], in [7], in test [8], in test [9], in test [10] and in test [11] was “inactive” in each case. Also, the Potency result in [13] and in test [14] was “inactive” in each case.
With `CC(C)OC(=O)Cc1ccccc1`, the Potency result in [1], in test [12], in test [2], in test [3], in [4] and in test [5] was “inactive” in each case. Moreover, the Potency entry in test [6], in [7], in test [8], in [9], in test [10] and in [11] was “inactive” in each case.
Regarding `COc1ccc(C(O)(c2cncnc2)C2CC2)cc1` (configuration not stated), the Potency entry in test [1], in test [12], in test [2], in test [3], in [4] and in test [5] was “inactive” throughout. Also, the Potency entry in test [6], in [7], in [8], in [9], in test [10] and in test [11] was “inactive” each time. Besides, the Potency result in test [13] and in test [14] was “inactive” in each case.
Take `OCCSSCCO`: the Potency entry in test [1], in [12], in [2], in [3], in [4] and in test [5] was “inactive” in each case. Moreover, the Potency result in [6], in test [7], in test [8], in test [9], in test [10] and in test [11] was “inactive” throughout.
`Oc1cccc(Cl)c1`: the Potency entry in [1], in test [2], in [3], in test [4], in test [5] and in test [6] was “inactive” in each case. Further, the Potency result in test [7], in [8], in [9], in test [10] and in test [11] was “inactive” in each case.
As to `CC(C)C1(C)N=C(c2ncccc2C(=O)O)NC1=O` (configuration not stated), the Potency result in [1], in test [12], in test [2], in [3], in test [4] and in test [5] was “inactive” throughout. Also, the Potency result in [6], in test [7], in test [8], in [10] and in test [11] was “inactive” each time. For the same compound, the Potency in test [9] is 43.5 µM (active).
Consider `C[C@H]1O[C@H](OC2[C@@H](O)[C@@H](O)C(O)[C@H](O)[C@H]2O)[C@@H](N)C[C@@H]1N=C(N)C(=O)O` (some centres not stated), for which the Potency result in [2], in [3], in test [4], in test [5], in test [6] and in test [7] was “inactive” throughout. For the same compound, the Potency result in test [8], in test [9], in test [10], in [11], in [13] and in test [14] was “inactive” throughout.
Consider `CCOP(=S)(OCC)Oc1ccc(S(C)=O)cc1` (configuration not stated), for which the Potency entry in test [1], in test [12], in [2], in test [3], in test [4] and in [5] was “inactive” each time. The Potency result in [6], in test [7], in [8], in test [9], in test [10] and in test [11] was “inactive” each time. Also, the Potency entry in [13] and in [14] was “inactive” throughout.
